Source: PubChem BioAssay AID2813 (NMMLSC, 2010)
Where “and” joins values, the source holds several entries; their conditions need not be identical. Equal entries are not always repeated. About 20 (2%) of roughly 1,300 compounds were called active. No stated cut-off is given here; in the data, active means inhibition above about 40%; inactive means the rest. Not all results are given here.

Molecular target: Integrin alpha-4 (Homo sapiens) (UniProt P13612)
Test: VLA-4 modulation in picked hits – cell-based, cherry-picked plates, U937, HUTS-21 LIBS antibody, confirmation (AID 2813);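 further: 0% = ligand without compound and 100% = no ligand background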
Details: U937 cells, HUTS-21 LIBS mAb binding, flow cytometry; at 6.7 µM; stronger effect = higher value; LDV ligand present at threefold Kd

Sequence of Integrin alpha-4 (Homo sapiens) (P13612 whole entry, looked up): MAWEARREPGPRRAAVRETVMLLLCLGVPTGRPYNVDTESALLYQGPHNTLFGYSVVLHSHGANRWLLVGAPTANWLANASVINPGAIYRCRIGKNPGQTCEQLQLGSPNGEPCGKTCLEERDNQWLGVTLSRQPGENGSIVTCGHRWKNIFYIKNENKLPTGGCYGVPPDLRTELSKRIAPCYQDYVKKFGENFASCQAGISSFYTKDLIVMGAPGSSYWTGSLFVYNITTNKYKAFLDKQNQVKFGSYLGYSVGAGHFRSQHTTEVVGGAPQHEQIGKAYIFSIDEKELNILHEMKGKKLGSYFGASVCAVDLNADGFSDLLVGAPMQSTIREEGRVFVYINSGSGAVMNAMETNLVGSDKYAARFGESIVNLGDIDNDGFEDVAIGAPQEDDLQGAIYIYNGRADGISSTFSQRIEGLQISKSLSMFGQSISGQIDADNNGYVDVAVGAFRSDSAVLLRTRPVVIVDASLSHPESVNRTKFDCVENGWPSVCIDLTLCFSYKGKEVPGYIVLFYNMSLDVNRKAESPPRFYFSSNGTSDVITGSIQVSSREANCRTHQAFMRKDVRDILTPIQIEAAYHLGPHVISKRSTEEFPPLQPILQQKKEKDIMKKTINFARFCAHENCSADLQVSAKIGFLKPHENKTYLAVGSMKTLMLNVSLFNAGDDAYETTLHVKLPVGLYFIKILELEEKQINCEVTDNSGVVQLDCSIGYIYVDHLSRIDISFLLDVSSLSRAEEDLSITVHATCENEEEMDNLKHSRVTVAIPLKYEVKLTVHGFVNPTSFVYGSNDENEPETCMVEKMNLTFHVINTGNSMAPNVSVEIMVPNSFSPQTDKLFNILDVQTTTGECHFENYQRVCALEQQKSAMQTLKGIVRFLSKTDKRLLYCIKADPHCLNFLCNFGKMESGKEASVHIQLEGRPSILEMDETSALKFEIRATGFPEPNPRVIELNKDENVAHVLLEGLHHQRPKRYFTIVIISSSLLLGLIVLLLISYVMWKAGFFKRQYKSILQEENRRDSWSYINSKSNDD

inhibition, inactive:
COc1ccc(C(=O)N2CCC(C(=O)Nc3cccc(C)c3)CC2)cc1OC -6.72%
Cc1ccc(NC(=O)OCc2cncs2)cc1 11.7%
CC1(C)SC2C(NC(=O)COc3ccccc3)C(=O)N2C1C(=O)O (stereo not given) 4.42%
COC(=O)[C@]1(Cc2ccccc2)N[C@H](CN(C)S(=O)(=O)c2ccc(OC(F)(F)F)cc2)[C@@H]2C(=O)N(Cc3ccccc3)C(=O)[C@@H]21 -5.51%
CSc1nc(-c2ccco2)nn1C(=O)CCc1ccccc1 9.03%
Cc1cccc(NS(=O)(=O)c2ccc(C)c(C(N)=O)c2)c1 0.43%
CC1(C(=O)NCCc2c[nH]c3ccccc23)C=CC2(CCCCC2)N1C(=O)c1ccccc1 (stereo not given) 5.58%
CCCOc1ccc(N2C(=O)CC(N(CCc3ccc(S(N)(=O)=O)cc3)C(C)=O)C2=O)cc1 (stereo not given) -1.15%
CC(=O)NC12CC3CC(C1)CC(C(=O)N1CCN(S(=O)(=O)c4cccs4)CC1)(C3)C2 -0.75%
Cc1nn(CC(=O)Nc2ccc(C#N)cc2)c(C)c1[N+](=O)[O-] -11.4%
Nc1ccc(Cl)c(S(=O)(=O)Nc2ccccc2Cl)c1 -5.79%
O=C1Cc2cc(S(=O)(=O)Nc3cccc(F)c3)ccc2N1 -8.24%
CC(OC(=O)c1c(F)cccc1F)C(=O)NCCC1=CCCCC1 (stereo not given) 1.98%
O=C(Nc1cccc(S(=O)(=O)Nc2ccc(Cl)cc2)c1)c1ccc2c(c1)OCCO2 -8.53%
Cc1cc(C)n(CC(O)CN(c2ccccc2)S(=O)(=O)c2ccc3ccccc3c2)n1 (stereo not given) 11.9%
CC/C(O)=C1\C(=O)CC(C)(C)CC1=NCCc1nc2ccccc2[nH]1 -5.52%
CC(=O)c1cccc(NC(=O)C2CCN(C(=O)c3ccccc3Cl)CC2)c1 5.38%
COC(=O)c1c(NC(=O)c2c(Cl)cnn2C)sc(C)c1C -13.4%
CCn1c(SCC(=O)Nc2nc(C)cs2)nnc1C(C)NC(=O)c1ccccc1 (stereo not given) 0.62% and 0%
Cc1ccc(S(=O)(=O)N2[C@@H](c3ccc(Br)cc3)C(C(=O)O)=C[C@H]2CC2CCCC2)cc1 4.02%
Cc1cc(C)cc(C(=O)NCC(=O)OCC(=O)N2CCCCC2)c1 13.7%
Cc1ccnc(NC(=O)c2ccco2)n1 -3.54%
S=C(Nc1cccnc1)Nc1ccccn1 -4.45%
COc1cccc(-c2cccc(NC(=O)C3CCN(C4CCC4)CC3)c2)c1 3.49%
COc1cccc(N2CCN(C3CC(=O)N(c4ccc(Cl)cc4)C3=O)CC2)c1 (stereo not given) 3.08%
CCOC(=O)N1CCN(S(=O)(=O)c2ccc3c(c2)C(C)C(=O)N3)CC1 (stereo not given) 0.62%
CCOC(=O)C1CCCN(S(=O)(=O)c2ccc3c(c2)C(C)(C)C(=O)N3C)C1 (stereo not given) 0.62%
CC(=O)c1ccc(N2CCN(S(=O)(=O)c3ccc4c(c3)CC(=O)N4C)CC2)cc1 -9.51%
O=C(CN1CCC(NC(=O)Nc2ccccc2)CC1)Nc1cccc([N+](=O)[O-])c1 1.64%
Cc1cnc(NC(=O)C2CCCC2)s1 -4.15%
Cc1ccc(S(=O)(=O)N2[C@@H](c3cccc4ccccc34)C(C(=O)O)=C[C@H]2C(C)(C)C)cc1 1.98%
CCCN(CC1COc2ccccc2O1)C(=S)Nc1ccc(C)cc1 (stereo not given) -14.3%
COCCNC(=O)Cn1cc2c(n1)CCCCC2 3.34%
CC(C)(C)NC(=O)NC(=O)COC(=O)Cn1c(C(F)(F)F)nc2ccccc21 -13.5%
COc1ccccc1NC(=O)c1cc(Cl)nnc1Cl 0%
COC(=O)N/N=C/c1c[n+]([O-])c2ccccc2[n+]1[O-] 1.64%
COc1cccc(-c2sc3ccc(OC)cc3c2-c2ccc(OCCN3CCCCC3)cc2)c1 3.49%
CCc1ccc2c(c1)C1(NN=C(c3ccccc3)S1)C(=O)N2 (stereo not given) 2.06%
Cc1cc(C(=O)OCC(=O)Nc2ccc(F)c(F)c2)c(C)o1 0%
CCNC(=S)NNC(=O)Cc1ccccc1 -5.51%
CCOC(=O)C1(S(=O)(=O)c2ccccc2)CCN(Cc2ccccc2)CC1 1.76%
COCCOC(=O)C1=C(C)Nc2nc(C)nn2C1c1ccccc1 (stereo not given) 3.82%
CCCOc1ccccc1C1CC(=O)Nc2cc3c(cc21)OCO3 (stereo not given) 37.9%
Cc1cc(C(=O)OCC(=O)NCc2ccco2)c(C)n1-c1ccccc1 24.9%
CCc1nnc(NC(=O)[C@@H](NC(=O)c2cccc(C)c2)C(C)C)s1 3.73%
O=C(Nn1c(-c2ccccc2)nc2ccccc2c1=O)c1ccc([N+](=O)[O-])cc1 -13.4%
CC(C)N(Cc1ccccc1)C(=S)Nc1ccc(OC(F)F)cc1 -7.72%
Cc1cnc(NC(=O)CSc2nnc(C)s2)s1 -0.75%
CCOc1ccc(N(CC(=O)Nc2ccccc2F)S(=O)(=O)c2c(C)[nH]c(=O)[nH]c2=O)cc1 5.58%
COc1ccccc1C1CC(=O)n2c(nc(-c3ccccc3)c2-c2ccccc2)S1 (stereo not given) -0.36%
COc1ccc(-c2sc3ccccc3c2-c2ccc(OCCN3CCOCC3)cc2)cc1 7.43%
CCOC(=O)C1(S(=O)(=O)c2ccc(Cl)cc2)CCN(Cc2ccccc2)CC1 5.07%
CC(=O)c1ccc(NC(=O)Cn2c(=O)oc3ccccc32)cc1 2.42%
CCOC(=O)c1ccc(N2C(=O)CC(N3CC(C)OC(C)C3)C2=O)cc1 (stereo not given) 5.58% and 0%
Cc1cc(C)cc(OCC(=O)NCc2cc(C)nc3ccccc23)c1 -0.36%
NC(=O)Cn1c(=O)oc2ccccc21 -9.51%
Cc1c(CN2CCC(CO)(CCOc3ccccc3)CC2)[nH]c2ccc(Cl)cc12 22.3%
CCC(C)(C)NC(=O)c1cc([N+](=O)[O-])ccc1N1CCCCC1 -9.35%
O=C(CN1CCN(c2ncccn2)CC1)Nc1ccccc1C(F)(F)F 4.55%
Cc1ccccc1OCCC(=O)OCC(=O)NC(C)c1ccccc1 (stereo not given) 9.45%
CC(=O)N1CCc2cc(S(=O)(=O)Nc3ccccc3N3CCN(C)CC3)ccc21 1.98%
Cc1nn(Cc2ccc(Cl)c(Cl)c2)c(C)c1NC(=O)c1cc(C2CC2)on1 -4.2%
COc1ccc2sc(-c3ccccc3OC)c(-c3ccc(OCCN4CCCC4)cc3)c2c1 -4.83%
O=C(Cn1c(NCCO)nc2ccccc21)c1ccc(Cl)cc1Cl 8.37%
Cc1ccc(/C=C/C(=O)OCC(=O)NCc2ccc(Cl)cc2)o1 -0.23%
